Source: PubChem BioAssay (NCATS)
Results filed as inconclusive are left out. Where a call stands in place of a potency, no number is given. The source made the active and inactive calls. Calls follow the shape of the dose curve; as a rule, active = well fitted inhibition curve with a large enough effect; inconclusive = small, poorly fitted or top-dose-only effect, or effect the other way; inactive = flat fitted curve, though single readings scatter.

molecular target: ATP-dependent 6-phosphofructokinase (Trypanosoma brucei brucei) (UniProt O15648); experiment: qHTS Assay to Find Inhibitors of T. brucei phosphofructokinase: hit validation (AID 492961); settings: T. brucei PFK, ADP-Glo luminescence; series mostly up to 51.4 µM
Sequence (O15648 whole entry, looked up): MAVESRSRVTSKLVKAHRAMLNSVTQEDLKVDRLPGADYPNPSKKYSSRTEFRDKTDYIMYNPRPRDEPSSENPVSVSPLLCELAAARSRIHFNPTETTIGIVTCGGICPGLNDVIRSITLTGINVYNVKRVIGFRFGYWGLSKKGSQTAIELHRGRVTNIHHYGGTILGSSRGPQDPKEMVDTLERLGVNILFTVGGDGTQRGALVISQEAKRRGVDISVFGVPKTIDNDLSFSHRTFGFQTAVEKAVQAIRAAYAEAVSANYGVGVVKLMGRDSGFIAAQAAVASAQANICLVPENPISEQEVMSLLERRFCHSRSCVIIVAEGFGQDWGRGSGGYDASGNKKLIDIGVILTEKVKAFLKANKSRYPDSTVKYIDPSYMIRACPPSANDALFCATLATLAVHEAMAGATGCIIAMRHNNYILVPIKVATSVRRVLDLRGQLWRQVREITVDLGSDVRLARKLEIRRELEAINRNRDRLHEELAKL
How it was run: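 Percent activity derived from corrected luminescence, normalized between 0x and 1x enzyme controls, then fitted to concentration-response curves. Conditions: 1.25 nM PFK, 0.1 mM ATP, 0.5 mM F6P, 45 min RT.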
Potency is read from the fitted curve at half-maximal effect.

Question: `CCC(C)(S(=O)(=O)CC)S(=O)(=O)CC` was tested. Which Potency did it give?
Answer: inactive

Question: With `O=C1CN=C(c2ccccc2)c2cc(Cl)ccc2N1CC1CC1` as the compound, how does the Potency read?
Answer: inactive

Question: For `Cn1sc(Cl)cc1=O`, which Potency is on record?
Answer: inactive

Question: How did the Potency turn out when `c1csc(C2(N3CCCCC3)CCCCC2)c1` was run?
Answer: inactive

Question: How did the Potency turn out when `CNC1(c2ccccc2Cl)CCCCC1=O` (stereo unspecified) was run?
Answer: inactive

Question: How did the Potency turn out when `CCC1(c2ccccc2)C(=O)NC(=O)N(C(=O)c2ccccc2)C1=O` (stereo unspecified) was run?
Answer: inactive

Question: `CCC1(CC)C(=O)NC(=O)N(C)C1=O` was tested. Which Potency did it give?
Answer: inactive

Question: Which Potency does the source give for `COCC(C)N(C(=O)CCl)c1c(C)csc1C` (stereo unspecified) here?
Answer: inactive

Question: For `CC(C)CCON=O`, which Potency is on record?
Answer: inactive

Question: How did the Potency turn out when `O=C1CCCCC1CN1CCCCC1` (stereo unspecified) was run?
Answer: inactive

Question: With `ClCC1CO1` (stereo unspecified) as the compound, how does the Potency read?
Answer: inactive

Question: For `O=C(NCNC(=O)NC1C(=O)NC(=O)N1CO)NC1C(=O)NC(=O)N1CO` (stereo unspecified), which Potency is on record?
Answer: inactive

Question: `C[N+]1(C)CCCCC1COC(=O)C(O)(c1ccccc1)c1ccccc1` (stereo unspecified) was tested. Which Potency did it give?
Answer: inactive

Question: Which Potency does the source give for `CCC1(C)CC(=O)NC(=O)C1` here?
Answer: inactive

Question: With `O=C1CCO1` as the compound, how does the Potency read?
Answer: inactive

Question: How did the Potency turn out when `c1ccc(C2(N3CCCC3)CCCCC2)cc1` was run?
Answer: inactive

Question: For `O=C/C=C/c1ccccc1`, which Potency is on record?
Answer: inactive

Question: Which Potency does the source give for `C[CH2][Hg][S]c1ccccc1C(=O)O` here?
Answer: 14.1 µM (active)

Question: With `CN1[C@@H]2CC[C@H]1CC(OC1c3ccccc3CCc3ccccc31)C2` (stereo partly specified) as the compound, how does the Potency read?
Answer: inactive

Question: Which Potency does the source give for `CCCCCCCCOC(=O)c1ccccc1C(=O)OCCCCCCCC` here?
Answer: inactive

Question: Which Potency does the source give for `O=C(CS(=O)C(c1ccccc1)c1ccccc1)NO` (stereo unspecified) here?
Answer: inactive

Question: `S=C=S` was tested. Which Potency did it give?
Answer: inactive

Question: With `CCC1C(C)=NN=C(c2ccc(OC)c(OC)c2)c2cc(OC)c(OC)cc21` (stereo unspecified) as the compound, how does the Potency read?
Answer: inactive

Question: Which Potency does the source give for `C=CCN=C=S` here?
Answer: inactive

Question: For `CC1CCC(C(C)C)C(OC(=O)c2ccccc2N)C1` (stereo unspecified), which Potency is on record?
Answer: inactive

Question: `O=[N+]([O-])C(Br)(CO)CO` was tested. Which Potency did it give?
Answer: 8.91 µM (active)
